Screen size: about 190,000 compounds; about 240 (0.13%) were called active. Only a selection was taken, and actives are over-represented in it overall. Unmarked numbers belong to inactive results. No stated cut-off is given here; in the data, active means inhibition above about 40%.

Sequence of Bcl-2-related protein A1 (Homo sapiens) (Q16548 whole entry, looked up): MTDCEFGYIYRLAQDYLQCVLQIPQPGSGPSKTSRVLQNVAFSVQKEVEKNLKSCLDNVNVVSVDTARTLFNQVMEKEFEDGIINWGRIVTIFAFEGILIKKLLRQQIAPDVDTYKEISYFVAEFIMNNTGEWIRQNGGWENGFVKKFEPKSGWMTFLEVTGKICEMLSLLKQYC

This experiment concerns the target Bcl-2-related protein A1 (Homo sapiens) (UniProt Q16548). In words: Bfl-1/Bim complex disruptors – biochemical, multiplexed, bead-based flow cytometry, primary screen (AID 1008).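 Further: 0% = wells without compound plus tracer and 100% = blocker peptide.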 The note with it: Bim-Bfl-1 binding inhibition, at 10 µM, active compounds read high. For orientation: A flow cytometer gives signals particle by particle.
For `C/C(=N\NC(=O)c1cc2c(s1)CCC(C)C2)c1cccnc1` (configuration not stated), the inhibition was 0%.

Turning to `COC(=O)c1cc2c(ccn2C)n1C`, the inhibition is -5%. Consider `CCOC(=O)CSC1=N/C(=C/c2ccc(-n3cncn3)cc2)C(=O)N1C(C)=O`, for which the inhibition was -5%. The figure for `S=c1ccc2ccccc2[nH]1` is -4%; for `Cc1csc(Nc2ccc(Cl)cc2)[n+]1-c1ccc(Cl)cc1` it is 5%. On to `O=C(CCN1C(=O)c2ccccc2C1=O)C1=NN[C@@H]2C(=O)N(c3ccc(F)cc3)C(=O)[C@H]12`, for which the inhibition is -9%. The figure for `O=S(=O)(c1ccc(-c2ccccc2)cc1)N1CCCC1` is -7%. With `Cc1cccc(C)c1N1CCN(S(=O)(=O)N2CCCCC2)CC1` the figure was -3%; with `CC1CCCCC1NC(=O)CO/N=C/c1ccc(OC(F)F)cc1` (configuration not stated), -7%; with `Cc1cc(C(=O)NNC(=O)c2cccc(S(=O)(=O)N3CCOCC3)c2)c2ccccc2n1`, -6%. Consider `Cc1cc(Cl)c(S(=O)(=O)NCCC(=O)O)cc1OCC(N)=O`, for which the inhibition was -15%. With `COC(=O)Cn1cc(/C=C/[N+](=O)[O-])c2ccccc21` the figure was 4%. Take `O=C(COC(=O)/C(=C/c1cccs1)c1cccs1)NCc1ccccc1Cl`: the inhibition is 0%. The figure for `CCC(C)(C)NC(=O)CN(C(=O)C(=O)Nc1ccc2c(c1)OCCO2)C(C)(C)CC` is 3%; for `CCOC(=O)/C(C#N)=C/c1cn(CCC(=O)O)nc1-c1ccc(Br)cc1` it is -9%. The figure for `O=c1[nH]n2c(=O)c3c([nH]c2c1N=Nc1ccccc1)CCC3` is 0%. In the case of `COc1cc(/C=N/NC(=S)Nc2cccnc2)cc(OC)c1O`, the inhibition is 7%. The figure for `Cc1cc(NC(=O)CSc2nnc(Nc3ccccc3F)s2)no1` is -8%. The figure for `Cc1cccc2cc(CN(C(=O)c3cccs3)c3ccccc3)c(=O)[nH]c12` is -5%; for `Nc1nc(SCc2ccc([N+](=O)[O-])cc2)c2ncn(C3OC(CO)C(O)C3O)c2n1` (configuration not stated) it is -10%. With `CCc1ccc(C(=O)OCC(=O)NCC(F)(F)F)cc1` the figure was -3%. Take `CC(=O)Nc1ccc(NC(=S)NC(=O)/C=C/c2ccccc2)cc1`: the inhibition is -3%. Regarding `CC1(c2ccccc2)CC(C)(C)N(C(=O)c2cc([N+](=O)[O-])cc([N+](=O)[O-])c2)c2ccccc21` (configuration not stated), the inhibition is -1%. The figure for `COc1ccc(CNC(=O)COC(=O)/C=C/c2ccc(S(=O)(=O)N3CCOCC3)cc2)cc1` is -3%; for `CCc1ccc(NC(=O)C(=O)N/N=C(\C)CC(=O)NCCOC)cc1` it is -3%. The figure for `Cc1ccc(/C=N/NC(=O)CNC(=O)COc2ccccc2)o1` is -12%. With `COC(=O)c1cc2occc2n1Cc1nc(-c2ccccc2C)oc1C` the figure was 0%.

As to `COc1cc2sc(C)nc2cc1C`, the inhibition was 2%. With `C/C(=N/NS(=O)(=O)c1ccccc1)c1ccc(NC(=O)C(F)(F)F)cc1` the figure was -2%. The figure for `CC(C)Cn1c(N)c(C(=O)COC(=O)CN2C(=O)C3CC=CCC3C2=O)c(=O)n(C)c1=O` (configuration not stated) is -8%; for `O=C(CSc1ncnc2scc(-c3ccccc3)c12)NCc1ccc2c(c1)OCO2` it is 0%. Take `Cc1c(C(=O)c2cccc([N+](=O)[O-])c2)c2ccccn2c1CCC#N`: the inhibition was -8%. The figure for `CCCCNC(=S)N/N=C1\CCCCc2ccccc21` is 0%. The figure for `Cc1ccc(NC(=O)Cn2c(=O)n(CCC(=O)NC3CCN(Cc4ccccc4)CC3)c(=O)c3ccccc32)cc1` is -9%; for `CCOC(=O)C1(CC2CCCCO2)CCN(Cc2nc(-c3cccs3)oc2C)CC1` (configuration not stated) it is -5%; for `Cc1cc(/C=C2/NC(=O)NC2=O)c(C)n1-c1cccnc1` it is -4%. As to `Cc1cc(Cl)ccc1NC(=S)N1CCC(C(N)=O)(N2CCCCC2)CC1`, the inhibition is 0%. For `CCc1nnc(NC(=O)/C=C/c2ccc(C)o2)s1`, the inhibition was -1%. The figure for `CCc1cccc(CC)c1NC(=S)NCc1ccc2[nH]c(C)cc2c1` is -2%; for `CN(C(=O)COc1ncnc2c1cnn2-c1ccccc1)C1CCCCC1` it is -7%. For `Cc1ccc(NC(=O)c2ccn(C(=O)Nc3ccccc3)n2)c(C)c1`, the inhibition was -2%. For `COc1ccc(C(=O)CSc2nnnn2C)c(OC)c1`, the inhibition was -5%. The figure for `COc1cccc(CNC(=O)CCC2CCCN(Cc3ccc(OC(F)F)cc3)C2)c1` (configuration not stated) is -4%; for `O=C(NCc1ccccn1)c1cc(-c2ccccc2Cl)on1` it is 0%. The figure for `CCN(CC)S(=O)(=O)c1ccc(Cl)c(C(=O)NC(C)C(c2cccs2)N2CCCC2)c1` (configuration not stated) is -5%; for `CC(C)CN(C(=O)CN1CCN(S(=O)(=O)c2ccccc2)CC1)c1c(N)n(CC(C)C)c(=O)[nH]c1=O` it is -2%.

In the case of `COc1ccc(CN2CCNC(=O)C2CC(=O)N(C)Cc2ccccn2)cc1OC` (configuration not stated), the inhibition was -2%. With `N#C/C(=C(\O)C(F)(F)F)c1nnc2n1CCCCC2` the figure was -5%; with `CCN(CCn1cccn1)Cc1nc(-c2ccc(C(=O)OC)cc2)no1`, -5%; with `OCCC1CN(Cc2ccc3nsnc3c2)CCN1C1CCCC1` (configuration not stated), -8%. With `Cc1ccc(N(C(=O)c2ccc(CN3CCOCC3)o2)C(C(=O)NCCC(C)C)c2cccs2)c(C)c1` (configuration not stated) the figure was -7%. The figure for `CN(c1ccc2nc3ccccc3c(=O)n2n1)C1CCCCC1` is -3%. In the case of `Cc1nonc1C1CCCN1Cc1nc(-c2ccc(F)cc2F)oc1C` (configuration not stated), the inhibition is -4%.

`O=[N+]([O-])c1cccc(-c2nnc3c4ccccc4c4ccccc4n23)c1`: the inhibition was -7%. The figure for `Nc1nc(CC(=O)CSc2ccc(Cl)cc2)nc(Nc2ccc(F)cc2)n1` is -12%; for `Cc1nn(-c2ccccc2)c(NC(=O)c2cccs2)c(-c2ccc(Cl)cc2)c1=O` it is -7%; for `CC(C(=O)NC1CCCC1)N(c1ccc(Oc2ccccc2)cc1)S(C)(=O)=O` (configuration not stated) it is -2%. The figure for `O=C(Cc1ccc(F)cc1)N/N=C/c1ccc2c(c1)OCO2` is -2%; for `CSCc1cc(N(C)C)nc(SCc2ccc(Cl)cc2Cl)n1` it is 52% (active). With `O=C(NCc1ccccn1)c1ccc2nc(-c3ccco3)c(-c3ccco3)nc2c1` the figure was 43% (active). In the case of `O=C(O)c1cccc(N2C(=O)Nc3ccccc3N2O)c1`, the inhibition was 0%. For the compound `CN(C)S(=O)(=O)N1CCN(c2ccc([N+](=O)[O-])cc2)CC1`, the inhibition was 0%. As to `O=C(/C=C/c1ccc(Cl)cc1)N1CCN(c2ccccc2[N+](=O)[O-])CC1`, the inhibition is 2%. In the case of `CC1CCCN(S(=O)(=O)c2ccc(N(C(=O)c3cnccn3)C(C(=O)NC3CCCCC3)c3cccs3)cc2)C1` (configuration not stated), the inhibition was -2%.

As for `O=C1N/C(=C/c2cccn2-c2ccccc2)C(=O)N1c1cccc(Cl)c1`, the inhibition was -2%. With `Cc1cccc(Cn2cnc3c(N)c(C)c(C)cc32)c1` the figure was -4%.

Regarding `Cc1ccc(/C=N/NC(=O)Cn2ccc(C(F)(F)F)n2)o1`, the inhibition was -3%. With `CCOC(=O)c1cc2c(nc1NC(=S)Nc1ccccc1)CC(C)(CC)OC2` (configuration not stated) the figure was -11%; with `CSCCC(NC(=O)c1cc([N+](=O)[O-])cc([N+](=O)[O-])c1)c1nc2ccccc2[nH]1` (configuration not stated), -16%. The figure for `CC(/C=N/NC(=O)c1cc(-c2ccc3ccccc3c2)n[nH]1)=C\c1ccco1` is 8%; for `C/C(CC(=O)Nc1cccc(F)c1)=N\NC(=O)C(=O)NC1CCCCC1` it is 0%; for `COc1cccc(C(O)Cc2nc3ccccc3n2C)c1OC` (configuration not stated) it is -3%. Regarding `Cc1n[nH]c(=O)n1-c1ccc(C(C)C)cc1`, the inhibition was -5%. The figure for `CN1CCN(c2nc(Nc3ccc(O)cc3)nc3ccccc23)CC1` is -5%; for `CCCCN=C1C([N+](=O)[O-])=CC=C2C1=NC1(CCCCC1)N2O` it is 0%.

As to `CCN(C(=O)CN1CCN(Cc2ccccc2)CC1)c1c(N)n(Cc2ccccc2)c(=O)[nH]c1=O`, the inhibition was -3%. As for `CC1(C)C2CCC1(C)C(OC(=O)c1ccc(O)cc1)C2` (configuration not stated), the inhibition is 2%. On to `O=C(CCN1CCCCC1)N=Nc1c(O)[nH]c2ccccc12`, for which the inhibition is 0%. For `Cn1c(=O)c([N+](=O)[O-])c(Oc2ccccc2)c2ccccc21`, the inhibition was 0%. With `Cc1nnc(-c2ccc(Oc3ccc(C)c(C)c3)c([N+](=O)[O-])c2)o1` the figure was 9%; with `COc1ccc(-c2ccc(CCC(=O)O)n2-c2ccc(O)cc2)cc1`, 5%; with `Cc1cc(CNCc2c(C(=O)N(C)Cc3ccccc3)nc3ccccn23)nn1C`, -6%. With `CCOc1cc(CNn2c(C)nnc2SCC(=O)NC(C)(C)C)ccc1OCC(=O)NC(C)(C)C` the figure was -7%; with `Cc1oc2c(c1C(=O)N1CCOCC1)C(=O)c1ccccc1C2=O`, -1%; with `O=C(Nc1nc(-c2cccnc2)cs1)c1ccccc1F`, -9%. The figure for `Cc1ccc(C2CCN(C(=S)Nc3cccc(Cl)c3)C2)cc1` (configuration not stated) is -4%; for `COc1cc(OC)cc(-c2nnc(N(C)C(=O)c3ccncc3)s2)c1` it is -10%; for `Cc1cccc(NC(=S)NCCN(C2CCCCC2)C2CCCC2)c1` it is -2%. With `COc1cc(NC(=S)NCCSc2ccc(C)cc2)cc(OC)c1`, the inhibition is -1%. The figure for `O=C1C=CC(=O)N1c1ccc(N2CCCCC2)cc1` is 11%; for `COc1ccc(N2C(=O)C(CC(=O)Nc3ccc(F)cc3)N(CCc3cccs3)C2=O)cc1` (configuration not stated) it is -3%; for `CSCc1cc(N2CCOCC2)nc(SCc2ccc(Cl)cc2Cl)n1` it is -15%. Take `COc1cc(C(=O)NNC(=O)c2ccc(S(=O)(=O)N3CCCCC3)cc2)cc(OC)c1OC`: the inhibition is 7%. The figure for `CC(/C=N/NC(=O)c1ccncc1)=C\c1ccco1` is -1%; for `O=C(O)CC(Cc1ccccc1)C(=O)Nc1ccc([N+](=O)[O-])cc1` (configuration not stated) it is -14%; for `Cc1c(NC(=O)/C=C/C(=O)O)cccc1[N+](=O)[O-]` it is -15%. As for `Cc1ccc(C2=N/C(=C\c3ccc(OS(=O)(=O)c4ccc(C)cc4)cc3)C(=O)O2)cc1`, the inhibition was -2%. As for `COc1ccc(S(=O)(=O)N2CCCCCC2)cc1C(=O)OCC(=O)Nc1cc(C)on1`, the inhibition is -1%. The figure for `CCCCNS(=O)(=O)c1ccc2nc(SCC(=O)Nc3cc(C)cc(C)c3)[nH]c2c1` is -1%; for `CC(=O)C1=C(C)NC2=C(C(=O)CC(C)(C)C2)C1C` (configuration not stated) it is -2%.

In the case of `Cc1ccnc(NC(=O)c2ccco2)n1`, the inhibition is -3%. Turning to `Nc1nc(-c2sc3nc4c(cc3c2N)CCCC4)nc(N2CCOCC2)n1`, the inhibition is -5%. With `CCOc1ccc(C(CC(=O)O)n2cnnn2)cc1OC` (configuration not stated) the figure was -4%.

For `Cc1[nH]c2ccccc2c1SCC(=O)Nc1nccs1`, the inhibition is -5%. With `Cc1ccc(NC(=S)N(CCN2CCCCC2)Cc2ccco2)cc1C` the figure was -3%. With `CCOC(=O)C1(Cc2cccc(OC)c2)CCCN(S(=O)(=O)c2cccnc2)C1` (configuration not stated) the figure was -2%; with `CCO[C@H]1OC(C(=O)N2CCOCC2)=C[C@@H](c2ccc3c(c2)OCO3)[C@@H]1CCCO`, -4%; with `CCO[C@H]1OC(C(=O)N2CCCCCCC2)=C[C@@H](c2ccc(C(F)(F)F)cc2)[C@@H]1CCCO`, -7%. For the compound `Clc1ccc(CSc2nnc(/C=C/c3ccccc3)o2)c(Cl)c1`, the inhibition is -12%. In the case of `Cc1cc(/C=N/NC(N)=O)c(C)n1C1CCCCC1`, the inhibition is 16%. As to `CCn1c(CNC(=O)c2ccco2)nnc1SCC(=O)Nc1cccc(F)c1`, the inhibition was -1%.

As to `Cn1nnnc1SCC(=O)NNC(=O)c1ccc(Br)cc1`, the inhibition was -10%.

Broadly, the inhibition is the relative decrease from the control value, in per cent.

Source of the values: PubChem BioAssay AID1008 (NMMLSC, 2008).
